# Experimental data reported in PubChem BioAssay AID1030 (National Center for Advancing Translational Sciences (NCATS), 2008).
# In all, about 220,000 compounds went through this assay and about 16,000 (7.3%) were called active. Another 25% or so got no clear call; they are omitted. The full list was thinned out, with actives kept by preference. Values without a mark were called inactive. The call rests on the fitted dose curve; in most records, active means well fitted inhibition curve with a large enough effect (not every such curve was filed as active); inconclusive means small, poorly fitted or top-dose-only effect, or another doubt; inactive means no such curve, though single readings can be large or run the other way.
# Molecular target: Aldehyde dehydrogenase 1A1 (Homo sapiens) (UniProt P00352)
# Test: qHTS Assay for Inhibitors of Aldehyde Dehydrogenase 1 (ALDH1A1);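 on activity, negative = inhibition: plate controls were no enzyme wells and a reference inhibitor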
# Details: Purified ALDH1A1, NADH fluorescence, propionaldehyde substrate; series mostly up to 75.3 µM; activity, negative = inhibition: at the top concentration
# Potency means the concentration at half of the fitted maximal effect.
# Sequence of Aldehyde dehydrogenase 1A1 (Homo sapiens) (P00352 whole entry, looked up): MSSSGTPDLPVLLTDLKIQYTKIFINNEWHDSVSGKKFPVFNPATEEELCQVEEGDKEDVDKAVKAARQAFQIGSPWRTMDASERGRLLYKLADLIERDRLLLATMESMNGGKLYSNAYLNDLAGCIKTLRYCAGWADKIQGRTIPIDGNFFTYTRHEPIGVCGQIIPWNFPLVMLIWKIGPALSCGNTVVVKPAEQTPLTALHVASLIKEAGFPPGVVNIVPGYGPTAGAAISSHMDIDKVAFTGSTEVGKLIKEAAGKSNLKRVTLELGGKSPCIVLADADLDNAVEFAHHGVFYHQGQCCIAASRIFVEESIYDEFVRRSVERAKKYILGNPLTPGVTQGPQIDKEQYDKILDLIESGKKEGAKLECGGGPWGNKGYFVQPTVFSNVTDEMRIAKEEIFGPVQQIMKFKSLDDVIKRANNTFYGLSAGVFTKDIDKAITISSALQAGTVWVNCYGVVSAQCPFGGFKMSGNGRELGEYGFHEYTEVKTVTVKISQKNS
Compound,"activity, negative = inhibition [%]",Potency
O=C(CC(=O)N/N=C\c1ccc(F)cc1)NCCc1ccccc1,3.28,
O=C(NC(=S)Nc1ccc(S(=O)(=O)Nc2ncccn2)cc1)c1cccc(Br)c1,,10 µM (active)
CCCn1c(SCC(=O)c2ccc3c(c2)OCCO3)nnc1C(C)C,,20 µM (active)
COc1ccc(/C=N/n2c(C)cc(C)cc2=O)cc1,3.71,
Cc1ccc(NC(=O)C(=O)NCc2ccco2)c(C)c1,-18,
CCCCCCCCCCOC(=O)C[N+](C)(C)CC1CCCCC1O (stereo not given),4.34,
COc1ccc(NC(=O)c2sc(N)nc2-c2ccccc2)cc1,7.79,
Cc1ccc(/C=N/NC(=O)CNC(=O)COc2ccccc2)o1,-8.24,
CCN(CC)C(=O)CN(c1cccc([N+](=O)[O-])c1)S(=O)(=O)c1ccccc1,6.73,
Cc1cc(C)c(S(=O)(=O)N2CCOCC2)cc1C,8.64,
CN(CCc1cnn(C)c1)Cc1cn(C)nc1-c1ccccc1F,2.47,
COc1ccccc1NC(=O)C1=C(C)Nc2nnnn2C1c1cccc(Br)c1 (stereo not given),-5.9,
Brc1cc(/C=N/n2cnnc2)oc1Br,9.74,
O=C(COc1ccccc1)Nc1ccc(N2CCN(C(=O)c3cccs3)CC2)cc1,-11.5,
Cc1nnc(SCC(=O)N2CCc3ccccc32)n1-c1ccccc1,0.566,
Cc1n[nH]c(=S)n1/N=C/c1ccc(Br)o1,5.13,
CC1CC(C)CN(CC(=O)Nc2ccc(S(N)(=O)=O)cc2)C1 (stereo not given),,8.91 µM (active)
Cc1ccnc(NS(=O)(=O)c2ccc(NC(=O)c3ccc(S(=O)(=O)N(C)C)cc3)cc2)n1,-8.71,
C=CCOC(=O)C1=C[C@@H](c2ccccc2)C[C@@H](OCc2ccc(CO)cc2)O1,,10 µM (active)
CCc1ccccc1NC(=O)CN(c1ccc(OC)cc1OC)S(=O)(=O)c1ccccc1[N+](=O)[O-],-5.19,
Cc1ccc2c(c1)C1CN(C)CCC1N2C(=S)Nc1ccc(OC(F)F)cc1 (stereo not given),-1.46,
CCOC(=O)C1CCCN(C(=O)CN(c2ccc(OC)cc2)S(=O)(=O)c2c(C)noc2C)C1 (stereo not given),1.65,
COc1ccc(N2CCN(CCCNC(=O)C3CCN(S(=O)(=O)N4CCOCC4)CC3)CC2)cc1,6.15,
O=C(CCc1ccccc1)NNC(=O)c1ccc(Br)cc1,2.23,
COc1ccc(N2C(=O)CC(Sc3n[nH]c(-c4ccc(C)cc4)n3)C2=O)cc1 (stereo not given),,0.794 µM (active)
O=C(C1CCCO1)N1CCN(C(=S)NC2CC2)CC1 (stereo not given),-0.777,
Cc1c(Cl)cccc1NC(=S)NCc1ccc2c(c1)OCO2,-14.2,
O=C(CSc1ccc(-c2cccs2)nn1)Nc1ccccc1F,-4.56,

Compound,"activity, negative = inhibition [%]",Potency
CCCCNC(=O)CSc1nc2ccc(NC(=O)CSc3nnc(COc4ccccc4C)n3C)cc2s1,,3.55 µM (active)
CCCCC/C=C\C/C=C\CCCCCCCCCC(N)=O,-3.54,
O=C(Nc1ccc(N2CCOCC2)cc1)c1ccc2c(c1)OCO2,3.33,
CC(CO)NCC12CC3CC(CC(C3)C1)C2 (stereo not given),1.89,
CC(C)(C)NC(=O)CN1CCC(NC(=O)C23CC4CC(CC(C4)C2)C3)CC1,-3.43,
CC(NC(=O)C(=O)N/N=C/c1ccc(Cl)cc1)c1ccccc1 (stereo not given),-4.56,
Cc1ccc(S(=O)(=O)N2CCC(C(=O)NCC3CCCO3)CC2)cc1 (stereo not given),15.3,
CCNC(=O)c1ccc(OCC(=O)Nc2ccc(F)cc2)c(OC)c1,2.14,
O=C(CN1C(=O)NC2(CCCC2)C1=O)NCC1CCCO1 (stereo not given),2.37,
C/C(CC1CC(C)(C)OC1=O)=N/Nc1nc(-c2ccccc2)cs1 (stereo not given),,7.94 µM (active)
Cc1cc(C)c(S(=O)(=O)NCC2CCC(C(=O)NCc3ccc4c(c3)OCO4)CC2)c(C)c1 (stereo not given),,28.2 µM (active)
O=C(NCc1ccc2c(c1)OCO2)c1ccc(Cl)s1,11.5,
CS(=O)(=O)c1ccc2nc(NC(=O)C3C4C=CC(C4)C3C(=O)O)sc2c1 (stereo not given),,5.62 µM (active)
O=[N+]([O-])c1ccc(N/N=C/c2ccccc2)cc1,,14.1 µM (active)
S=c1[nH]nc(-c2ccccc2)n1/N=C/c1c[nH]c2ccccc12,-1.77,
Cc1ccc(-c2nnn(CC(=O)N(Cc3ccco3)C(C(=O)NC(C)(C)C)c3ccncc3)n2)o1 (stereo not given),-10,
CCCOCC(O)CC(CC)C(=O)NNC(=S)Nc1ccccc1 (stereo not given),-9.33,
CC(=O)Nc1cccc(-c2nc3ccccc3s2)c1C,-0.337,
O=C(Nc1cccc(CCc2ccccn2)c1)c1ccc(Cl)cc1,-0.24,
CC(C)Oc1ccc(CC(=O)NNC(=S)Nc2ccc(Br)cc2)cc1,,10 µM (active)
CCNC(=O)COc1cc(C)c(Br)c(C)c1,10,
COc1ccc(/C=C(\NC(=O)c2ccc(OCC(C)C)cc2)C(=O)OCc2ccco2)cc1,-4.85,
CCN(CC)c1ccc2cc(C(N)=O)/c(=N\NC(=O)c3ccncc3)oc2c1,-10.6,
CCOC(=O)CC1=CC(=O)Nc2ccccc2N1,1.21,
CCn1c(SCC(=O)c2ccc(Cl)s2)nnc1-c1cccs1,-17.9,
COc1ccc(-c2csc(NC(=O)CCCc3cccs3)n2)cc1,-6.08,
NC(=O)Nc1ccccc1C(=O)NCCc1ccccc1,-2.25,
